About 83,000 compounds went through this panel and 20% of them were active in at least one assay; those are over-represented in the sample as a whole.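 Cell lines were cultured in 96-well plates, exposed to a single compound concentration, and assessed for percent growth 48 hours later.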 A number with no mark means an inactive call. Activity calls are given as the source filed them. How the source made its calls: active means growth percent below 10; inactive means the rest.

The source of these data is PubChem BioAssay (NCI).

Among the test systems are T-47D breast; BT-549 breast; MDA-MB-435 melanoma; SW-620 colon; MCF7 breast; HCT-116 colon; HCC-2998 colon; KM12 colon.
Common to all, as to assay: NCI-60 one-dose screen, 48 h (100 = growth as untreated, 0 = no growth, -100 = all killed)
What all share (conditions): 10 µM unless noted

Consider `Cc1ccc(Nc2ncnc3c2sc2ncccc23)cc1`, for which the growth in the assay with T-47D breast is 95.9%; in the assay on BT-549 breast, 111%; in the assay with MDA-MB-435 melanoma it was 108%; in the assay on SW-620 colon, 99.8%; in the assay on MCF7 breast, 92.8%; in the assay on HCT-116 colon, 106%. Also, the growth in the assay with HCC-2998 colon was 103%; with KM12 colon it was 105%.

As for `COC(=O)c1ccc2nc(-c3cc4ccccc4n3C)n(CCCCOc3cc4c(cc3OC)C(=O)N3CCC[C@H]3C=N4)c2c1`, the growth in the assay on T-47D breast is 4.1% (active); in the assay with BT-549 breast it was -53.6% (active); with MDA-MB-435 melanoma, -88.6% (active); in the assay on SW-620 colon it was -23% (active); in the assay with MCF7 breast, 2.44% (active); in the assay on HCT-116 colon, 8.52% (active). Further, the growth in the assay with HCC-2998 colon was -17.6% (active); with KM12 colon it was -29.2% (active).

In the case of `COc1cc(/C=C2\C=C(c3ccc(F)cc3)N(Cc3ccccc3)C2=O)cc(OC)c1OC`, the growth in the assay with T-47D breast was 49.1%; with BT-549 breast, 77.3%; in the assay with MDA-MB-435 melanoma it was 75.2%; in the assay with SW-620 colon it was 77.4%; in the assay on MCF7 breast, 50.8%; in the assay with HCT-116 colon, 42.2%. Also, the growth was 103% in the assay on HCC-2998 colon and 63.1% with KM12 colon.

Regarding `C=CCc1cc(Cl)cc2c(OC(C)=O)c(C(C)=O)c(-c3ccccc3)nc12`, the growth with T-47D breast is 90.8%; in the assay on BT-549 breast, 116%; with MDA-MB-435 melanoma, 108%; with SW-620 colon, 107%; with MCF7 breast, 82.1%; with HCT-116 colon, 105%. Besides, the growth is 118% in the assay on HCC-2998 colon and 99.5% in the assay with KM12 colon.

In the case of `Cc1cc(Nc2nc(C(=O)Nc3ccccc3)nc3ccccc23)n[nH]1`, the growth in the assay with T-47D breast was 47%; in the assay with BT-549 breast, 50.6%; with MDA-MB-435 melanoma, 64.9%; with SW-620 colon it was 77.5%; in the assay with MCF7 breast it was 72.1%; in the assay with HCT-116 colon, 45.6%. Besides, the figures for the growth in the assay on HCC-2998 colon and with KM12 colon were 84.3% and 28%, respectively.

Take `O=C(CNC1CCCCC1)Nc1ccc(-c2nc3ccccc3s2)cc1`: the growth in the assay on T-47D breast was 69.1%; in the assay with BT-549 breast it was 87.6%; with MDA-MB-435 melanoma it was 90.4%; in the assay on SW-620 colon it was 100%; in the assay on MCF7 breast it was 28%; with HCT-116 colon, 77%. For the same compound, the growth in the assay on HCC-2998 colon is 87.3%; with KM12 colon, 83.9%.

In the case of `O=C(O)c1cccc([N+](=O)[O-])c1/C=C/c1ccccc1`, the growth in the assay with T-47D breast is 95.2%; in the assay with BT-549 breast, 106%; in the assay with MDA-MB-435 melanoma it was 105%; with SW-620 colon, 96.7%; in the assay on MCF7 breast, 95.5%; with HCT-116 colon, 94.3%. For the same compound, the figures for the growth with HCC-2998 colon and in the assay with KM12 colon were 103% and 99.8%, respectively.

For the compound `COc1ccc(-c2nc3sccn3c2-c2ccnc(NCCCNS(=O)(=O)c3ccc(F)cc3)n2)cc1`, the growth in the assay on T-47D breast was -12.7% (active); in the assay on BT-549 breast, 10%; with MDA-MB-435 melanoma it was 14.1%; in the assay on SW-620 colon, 23.2%; with MCF7 breast, 11.6%; in the assay with HCT-116 colon it was 8.56% (active). The growth in the assay on HCC-2998 colon was 52%; in the assay with KM12 colon, 9.82% (active).

For `CCC#CC[C@H]1C/C=C2/C(=O)C=C[C@@H]2C/C=C\CCCC(=O)O1`, the growth in the assay on T-47D breast is 24.1%; in the assay with BT-549 breast, 0.46% (active); in the assay with MDA-MB-435 melanoma it was -0.679% (active); in the assay with SW-620 colon it was 0.0835% (active); with MCF7 breast it was 18.3%; with HCT-116 colon, -70.9% (active). For the same compound, the growth was -67% (active) in the assay with HCC-2998 colon and -48.8% (active) in the assay on KM12 colon.

With `CCCn1c(=S)sc2c(Cl)nc(C)nc21`, the growth was 104% in the assay on T-47D breast; 42.9% with BT-549 breast; 104% in the assay on MDA-MB-435 melanoma; 102% in the assay with SW-620 colon; 46.7% in the assay with MCF7 breast; 104% in the assay with HCT-116 colon. Moreover, the growth with HCC-2998 colon was 111%; with KM12 colon, 104%.

On to `CC1=CNNc2c3ncnc-3ncn21`, for which the growth with T-47D breast is 101%; in the assay on BT-549 breast, 106%; with MDA-MB-435 melanoma, 111%; with SW-620 colon, 102%; in the assay on MCF7 breast, 111%; with HCT-116 colon it was 102%. Moreover, the values for the growth in the assay with HCC-2998 colon and with KM12 colon were 102% and 103%, respectively.

Consider `COc1cc(-c2cc(/C=C3\CCCCC3=O)[nH]n2)cc(OC)c1OC`, for which the growth in the assay with T-47D breast was 90.1%; with BT-549 breast it was 99.7%; in the assay with MDA-MB-435 melanoma, 102%; in the assay on SW-620 colon, 101%; in the assay on MCF7 breast, 92.5%; with HCT-116 colon, 89%. In addition, the growth in the assay on HCC-2998 colon is 106%; with KM12 colon, 94.4%.

Turning to `c1cc(-c2ccc3c(c2)OCO3)n2nccc2n1`, the growth is 88.2% with T-47D breast; 101% with BT-549 breast; 98.2% in the assay on MDA-MB-435 melanoma; 105% in the assay on SW-620 colon; 89.9% in the assay on MCF7 breast; 102% in the assay with HCT-116 colon. In the assay on HCC-2998 colon, the growth was 86.9%.

As to `CC1Cc2c(N(C)C)ncnc2N(C)c2ccc(Cl)cc21` (configuration not stated), the growth in the assay on T-47D breast was 37.1%; in the assay with BT-549 breast, 24.6%; in the assay with MDA-MB-435 melanoma, -32.2% (active); in the assay with SW-620 colon, 17.9%; in the assay with MCF7 breast it was 15.2%; in the assay with HCT-116 colon, 16.9%. The results for the growth with HCC-2998 colon and in the assay on KM12 colon were 50.1% and 23.6%, respectively.

Regarding `COc1cc(Cn2c(SCC(=O)Nc3cc(OC)c(OC)c(OC)c3)nc3ccccc3c2=O)cc(OC)c1OC`, the growth in the assay on T-47D breast is 77%; in the assay with BT-549 breast, 65.2%; in the assay with MDA-MB-435 melanoma, 102%; with SW-620 colon it was 91.7%; in the assay with MCF7 breast, 95.3%; in the assay with HCT-116 colon it was 58.3%. In addition, the figures for the growth in the assay with HCC-2998 colon and in the assay on KM12 colon were 124% and 99.1%, respectively.

For the compound `CC1(C)OC2COC3(C(=O)O)OC(C)(C)OC3C2O1` (configuration not stated), the growth with T-47D breast was 90.2%; in the assay on BT-549 breast it was 106%; in the assay with MDA-MB-435 melanoma, 93.8%; in the assay with SW-620 colon, 98.2%; in the assay with MCF7 breast, 99.7%; in the assay with HCT-116 colon it was 114%. Besides, the values for the growth in the assay on HCC-2998 colon and with KM12 colon were 97.6% and 98.4%, respectively.
